Set-up in all cases: scale not given: direction of the effect not stated beside the values
Test [1] deals with Protein translocase subunit SecA (Escherichia coli (strain K12)) (UniProt P10408). Description: Assay to Identify E. coli SecA ATPase Inhibitors. Type of test: functional. To be noted: 30 µM.
The target of test [2] is T1, Ubiquitin-activating enzyme e1, putative (Leishmania donovani (strain BPK282A1)) (UniProt E9BSI1).
T1 sequence (whole entry): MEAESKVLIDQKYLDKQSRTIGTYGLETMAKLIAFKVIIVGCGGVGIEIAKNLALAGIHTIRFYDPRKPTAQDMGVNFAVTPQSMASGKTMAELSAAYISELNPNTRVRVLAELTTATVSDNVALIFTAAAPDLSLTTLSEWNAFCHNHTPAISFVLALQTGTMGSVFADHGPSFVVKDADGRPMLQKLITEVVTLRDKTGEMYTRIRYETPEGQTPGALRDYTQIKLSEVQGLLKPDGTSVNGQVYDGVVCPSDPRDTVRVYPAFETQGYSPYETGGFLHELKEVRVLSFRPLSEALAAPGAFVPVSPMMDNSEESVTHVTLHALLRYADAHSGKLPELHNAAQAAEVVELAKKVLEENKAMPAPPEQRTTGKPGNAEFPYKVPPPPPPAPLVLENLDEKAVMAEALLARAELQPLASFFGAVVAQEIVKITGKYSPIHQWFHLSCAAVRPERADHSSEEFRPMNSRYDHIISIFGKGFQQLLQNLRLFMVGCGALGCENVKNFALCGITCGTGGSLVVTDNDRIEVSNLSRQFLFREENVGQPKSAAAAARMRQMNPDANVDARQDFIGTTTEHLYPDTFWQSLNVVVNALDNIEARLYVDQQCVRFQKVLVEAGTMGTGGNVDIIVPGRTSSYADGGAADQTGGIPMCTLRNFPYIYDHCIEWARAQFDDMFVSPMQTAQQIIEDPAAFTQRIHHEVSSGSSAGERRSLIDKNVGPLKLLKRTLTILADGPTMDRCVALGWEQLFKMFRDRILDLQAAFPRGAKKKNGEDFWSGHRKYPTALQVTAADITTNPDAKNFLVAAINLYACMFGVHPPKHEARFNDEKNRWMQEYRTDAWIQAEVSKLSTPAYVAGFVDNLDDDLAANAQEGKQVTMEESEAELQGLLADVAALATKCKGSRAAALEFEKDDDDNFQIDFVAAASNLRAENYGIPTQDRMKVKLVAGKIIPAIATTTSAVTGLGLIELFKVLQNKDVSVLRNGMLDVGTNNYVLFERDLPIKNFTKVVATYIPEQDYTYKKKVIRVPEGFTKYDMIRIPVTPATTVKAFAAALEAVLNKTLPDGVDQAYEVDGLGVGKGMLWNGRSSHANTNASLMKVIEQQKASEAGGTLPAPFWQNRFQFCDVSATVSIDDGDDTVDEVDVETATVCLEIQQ
Description: Leishmania donovani Ubiquitin Activating Enzyme (LdE1). Conditions: 30 µM. Format: functional.

The target of test [3] is Sialic acid-binding Ig-like lectin 9 (Homo sapiens) (UniProt Q9Y336). Put plainly: Hs-Siglec9 ALPHAscreen SOP 20170721. Conditions: 10 µM. (Bead proximity is the source of the signal in Alpha formats.)
Sialic acid-binding Ig-like lectin 9 (Homo sapiens), sequence (Q9Y336 whole entry): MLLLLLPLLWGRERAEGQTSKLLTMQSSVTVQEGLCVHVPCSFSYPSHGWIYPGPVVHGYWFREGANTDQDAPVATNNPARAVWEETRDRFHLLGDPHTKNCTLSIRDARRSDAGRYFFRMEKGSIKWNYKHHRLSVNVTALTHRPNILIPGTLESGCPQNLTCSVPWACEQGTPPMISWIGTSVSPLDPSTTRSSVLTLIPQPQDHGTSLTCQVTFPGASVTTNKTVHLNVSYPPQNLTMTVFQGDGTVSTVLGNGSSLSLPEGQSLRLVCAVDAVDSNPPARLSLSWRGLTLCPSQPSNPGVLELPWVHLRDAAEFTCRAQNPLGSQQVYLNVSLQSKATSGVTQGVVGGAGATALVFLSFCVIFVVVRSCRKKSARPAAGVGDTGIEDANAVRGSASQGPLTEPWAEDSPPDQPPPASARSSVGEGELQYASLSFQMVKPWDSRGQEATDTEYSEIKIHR
Another test has as its system Trypanosoma cruzi. Put plainly: Trypanosoma cruzi phosphomannomutase and mannose-1-phosphate guanylyltransferase assay. Format: functional. Conditions: 10 µM.
Test [4] addresses T2, Arginase-2, mitochondrial (Homo sapiens) (UniProt P78540).
T2 sequence (whole entry): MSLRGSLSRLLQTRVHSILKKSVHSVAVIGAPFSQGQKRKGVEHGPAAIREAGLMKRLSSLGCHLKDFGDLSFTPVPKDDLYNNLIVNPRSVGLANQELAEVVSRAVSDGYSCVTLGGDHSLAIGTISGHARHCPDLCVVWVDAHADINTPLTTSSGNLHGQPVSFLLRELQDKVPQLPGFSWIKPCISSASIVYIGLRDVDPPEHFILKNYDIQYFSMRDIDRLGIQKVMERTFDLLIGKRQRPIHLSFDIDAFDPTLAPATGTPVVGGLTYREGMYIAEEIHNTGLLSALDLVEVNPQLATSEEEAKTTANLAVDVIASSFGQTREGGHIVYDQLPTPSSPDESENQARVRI
Put plainly: in vitro enzyme assay to detect the production of urea directly proportional to the activity of Arginase II. Also: in the data most compounds retested in dose-response had high values. Format: functional. To be noted: 33.3 µM.

For test [5], the target named is T3, Proteasome subunit beta (Trypanosoma cruzi) (UniProt O96673).
T3 sequence (whole entry): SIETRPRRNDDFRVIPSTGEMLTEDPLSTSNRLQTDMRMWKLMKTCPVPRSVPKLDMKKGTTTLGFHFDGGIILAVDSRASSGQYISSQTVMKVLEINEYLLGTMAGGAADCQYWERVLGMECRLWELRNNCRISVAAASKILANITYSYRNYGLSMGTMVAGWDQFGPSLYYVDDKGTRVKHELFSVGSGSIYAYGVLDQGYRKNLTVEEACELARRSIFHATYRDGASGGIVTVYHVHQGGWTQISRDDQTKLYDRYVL
Put plainly: Trypanosoma cruzi proteasome chymotrypsin-like activity (TcProtChymo) assay. Also: in the data most compounds retested in dose-response had high values. Format: functional. Conditions: 9.37 µM.

The species entered for another test is Homo sapiens. Put plainly: To identify inhibition of the IFN signalling (Jak-Stat) pathway via expression of an eGFP reporter gene under the control of an IFN-stimulated response element (ISRE) containing MxA promoter. To be noted: 30 µM. Type of test: functional.
Test [6] concerns the target T4, Tyrosyl-tRNA synthetase, putative (Trypanosoma cruzi (strain CL Brener)) (UniProt Q4DSP6).
T4 sequence (whole entry): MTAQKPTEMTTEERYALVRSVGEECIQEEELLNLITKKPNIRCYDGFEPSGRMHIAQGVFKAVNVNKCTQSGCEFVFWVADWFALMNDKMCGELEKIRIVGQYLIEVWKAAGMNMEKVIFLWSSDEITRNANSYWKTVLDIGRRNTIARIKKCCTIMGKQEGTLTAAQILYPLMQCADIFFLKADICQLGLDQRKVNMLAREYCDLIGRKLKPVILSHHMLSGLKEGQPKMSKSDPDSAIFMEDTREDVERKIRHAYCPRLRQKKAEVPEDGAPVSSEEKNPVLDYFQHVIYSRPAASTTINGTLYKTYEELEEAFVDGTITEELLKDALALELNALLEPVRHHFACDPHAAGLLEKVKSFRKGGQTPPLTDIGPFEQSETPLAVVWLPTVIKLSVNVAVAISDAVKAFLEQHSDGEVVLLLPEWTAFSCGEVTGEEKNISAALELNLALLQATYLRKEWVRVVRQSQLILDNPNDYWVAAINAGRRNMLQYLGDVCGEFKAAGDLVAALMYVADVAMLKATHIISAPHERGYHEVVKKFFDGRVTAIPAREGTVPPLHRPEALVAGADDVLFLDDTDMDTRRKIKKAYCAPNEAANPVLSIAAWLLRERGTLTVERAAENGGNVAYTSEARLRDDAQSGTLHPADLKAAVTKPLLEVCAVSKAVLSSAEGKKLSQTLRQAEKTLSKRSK
Description: Trypanosoma cruzi tyrosyl tRNA synthetase (TcYRS) _High Tyrosine SOP. Also: in the data most compounds retested in dose-response had high values. Type of test: functional. Conditions: 30 µM.

The target in test [7] is T4, Tyrosyl-tRNA synthetase, putative (Trypanosoma cruzi (strain CL Brener)). Description: Trypanosoma cruzi tyrosyl tRNA synthetase (TcYRS) SOP. Format: functional. Conditions: 30 µM.
Test [8] deals with Chromo domain-containing protein 1 (Saccharomyces cerevisiae (strain ATCC 204508 / S288c) (Baker's yeast)) (UniProt P32657). Put plainly: ScCHD-1 Enzyme Inhibition Assay. Also: in the data most compounds retested in dose-response had high values. Type of test: functional. To be noted: 30 µM.
Chromo domain-containing protein 1 (Saccharomyces cerevisiae (strain ATCC 204508 / S288c) (Baker's yeast)), sequence (P32657 whole entry, the tested form may be a part): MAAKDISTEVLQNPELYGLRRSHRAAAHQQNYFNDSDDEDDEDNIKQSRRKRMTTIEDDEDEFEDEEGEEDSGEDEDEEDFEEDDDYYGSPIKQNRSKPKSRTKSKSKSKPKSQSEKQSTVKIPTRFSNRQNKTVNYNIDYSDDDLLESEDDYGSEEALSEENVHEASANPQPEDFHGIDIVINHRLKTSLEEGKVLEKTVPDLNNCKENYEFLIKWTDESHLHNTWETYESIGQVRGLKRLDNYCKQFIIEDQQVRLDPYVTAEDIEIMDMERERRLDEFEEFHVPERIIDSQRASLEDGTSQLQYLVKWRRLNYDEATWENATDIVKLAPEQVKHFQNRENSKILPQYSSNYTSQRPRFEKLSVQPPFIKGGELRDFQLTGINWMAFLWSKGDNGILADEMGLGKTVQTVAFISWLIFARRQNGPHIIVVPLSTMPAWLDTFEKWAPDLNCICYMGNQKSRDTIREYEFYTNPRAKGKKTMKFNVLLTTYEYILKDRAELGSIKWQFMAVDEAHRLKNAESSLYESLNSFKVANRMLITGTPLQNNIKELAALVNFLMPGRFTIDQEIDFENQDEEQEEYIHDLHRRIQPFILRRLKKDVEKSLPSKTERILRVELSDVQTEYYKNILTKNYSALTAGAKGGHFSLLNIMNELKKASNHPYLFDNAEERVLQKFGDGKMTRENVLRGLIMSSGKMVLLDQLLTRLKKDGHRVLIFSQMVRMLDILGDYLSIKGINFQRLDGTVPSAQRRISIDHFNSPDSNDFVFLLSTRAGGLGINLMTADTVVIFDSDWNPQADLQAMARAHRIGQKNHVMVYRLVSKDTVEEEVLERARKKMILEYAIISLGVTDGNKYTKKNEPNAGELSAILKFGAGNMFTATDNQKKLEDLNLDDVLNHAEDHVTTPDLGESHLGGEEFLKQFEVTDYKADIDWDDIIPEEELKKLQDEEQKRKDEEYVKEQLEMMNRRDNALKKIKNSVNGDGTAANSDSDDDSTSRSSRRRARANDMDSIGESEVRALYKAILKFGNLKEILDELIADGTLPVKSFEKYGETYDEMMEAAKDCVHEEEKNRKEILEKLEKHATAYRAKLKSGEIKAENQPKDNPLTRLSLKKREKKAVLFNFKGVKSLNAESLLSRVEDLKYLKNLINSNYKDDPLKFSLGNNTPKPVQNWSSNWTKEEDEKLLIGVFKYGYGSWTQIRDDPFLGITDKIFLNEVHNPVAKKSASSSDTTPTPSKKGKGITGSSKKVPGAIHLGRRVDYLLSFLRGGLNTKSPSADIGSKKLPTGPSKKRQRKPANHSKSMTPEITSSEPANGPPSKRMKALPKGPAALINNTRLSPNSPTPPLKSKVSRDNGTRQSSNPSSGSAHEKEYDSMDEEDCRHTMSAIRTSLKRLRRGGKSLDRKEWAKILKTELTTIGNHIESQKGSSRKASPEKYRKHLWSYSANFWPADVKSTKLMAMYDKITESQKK

For part of these data: Results with a measured potency or affinity are listed apart.

Protein translocase subunit SecA (Escherichia coli (strain K12)), sequence (P10408 whole entry): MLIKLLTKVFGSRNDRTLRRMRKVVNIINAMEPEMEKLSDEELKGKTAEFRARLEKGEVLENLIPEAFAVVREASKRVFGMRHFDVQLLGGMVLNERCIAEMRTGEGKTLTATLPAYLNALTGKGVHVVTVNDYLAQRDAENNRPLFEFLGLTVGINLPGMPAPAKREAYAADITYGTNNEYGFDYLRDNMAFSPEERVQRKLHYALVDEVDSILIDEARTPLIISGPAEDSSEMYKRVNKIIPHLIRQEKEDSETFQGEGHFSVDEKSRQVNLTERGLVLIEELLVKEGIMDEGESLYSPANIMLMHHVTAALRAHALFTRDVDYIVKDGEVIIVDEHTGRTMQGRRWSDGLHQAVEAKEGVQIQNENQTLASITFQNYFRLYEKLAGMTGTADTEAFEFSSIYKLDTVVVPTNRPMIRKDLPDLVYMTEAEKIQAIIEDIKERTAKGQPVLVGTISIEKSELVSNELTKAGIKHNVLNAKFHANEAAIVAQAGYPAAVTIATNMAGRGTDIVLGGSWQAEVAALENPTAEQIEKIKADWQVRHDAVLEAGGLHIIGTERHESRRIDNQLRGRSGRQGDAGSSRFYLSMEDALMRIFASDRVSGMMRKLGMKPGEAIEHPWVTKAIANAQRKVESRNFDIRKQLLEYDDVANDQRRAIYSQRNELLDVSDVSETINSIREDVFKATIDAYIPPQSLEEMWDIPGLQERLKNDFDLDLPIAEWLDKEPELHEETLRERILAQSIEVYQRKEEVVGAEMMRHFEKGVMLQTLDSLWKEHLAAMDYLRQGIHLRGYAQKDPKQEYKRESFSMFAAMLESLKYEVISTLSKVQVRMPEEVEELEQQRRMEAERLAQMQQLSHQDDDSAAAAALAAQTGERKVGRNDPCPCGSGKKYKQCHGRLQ

For the compound `COc1cc(CNCc2ccc(NC(=O)NC(C)C)cc2)cc(OC)c1`, the Percent Effect in [1] was -1.27%; in test [2], 15.6%; in test [3], 5.02%; in the test with Trypanosoma cruzi, 6.9%; in test [4], 10.4%; in test [5], 16.1%. Moreover, the Percent Effect in the test listed under Homo sapiens was 33.6%; in test [6], 8.82%; in test [7], 30.6%; in test [8], -10.7%.

Take `CN(C)C[C@@H]1C[C@@H]2CN(C(=O)c3ccoc3)CC[C@@H]2N1CC1CC1`: the Percent Effect in [1] was -7.24%; in test [2], 11.7%; in [3], 1.31%; in the test on Trypanosoma cruzi it was -6.19%; in test [4], 0.913%; in [5] it was 0.429%. Also, the Percent Effect is 11.2% in the test listed under Homo sapiens, -4.83% in test [6], -2.5% in [7] and -4.24% in test [8].

As to `O=C1C[C@H]2[C@@H](CCN2C(=O)Cc2cccs2)N1Cc1cccnc1`, the Percent Effect in test [1] is -6.6%; in [2], 9.09%; in test [3], -0.0705%; in the test on Trypanosoma cruzi it was -1.31%; in [4] it was -4.11%; in [5], 13.7%. In addition, the Percent Effect in the test filed under Homo sapiens was 8.33%; in [6], 6.76%; in test [7], 7.5%; in test [8], -3.4%.

As to `CCOC1COC2(CCN(S(=O)(=O)c3cccc(F)c3)CC2)C1` (stereo not given), the Percent Effect in test [1] is -2.48%; in test [2], 6.49%; in test [3], -0.342%; in the test on Trypanosoma cruzi, -7.3%; in test [4], 6.07%; in test [5], 19.9%. Moreover, the Percent Effect in the test listed under Homo sapiens was -2.83%; in [6], 6.84%; in test [7] it was 7.69%; in test [8], -3.54%.

For the compound `O=C(c1cc(C2CC2)[nH]n1)N1CCCC(n2cncn2)C1` (stereo not given), the Percent Effect was -2.3% in test [1]; 7.69% in [2]; -12.5% in [3]; 4.6% in the test with Trypanosoma cruzi; 1.23% in test [4]; 8.11% in test [5]. The Percent Effect in the test filed under Homo sapiens is -13.2%; in test [6], 2.39%; in test [7], 10.8%; in test [8] it was -2.79%.

Turning to `Cc1ccc(NC2CCN(C(=O)c3cccc4ncccc34)CC2)nn1`, the Percent Effect in [1] is -3.89%; in test [2], 5.33%; in [3], -2.08%; in the test with Trypanosoma cruzi, -0.803%; in [4], 3.99%; in test [5], -1.61%. In addition, the Percent Effect in the test listed under Homo sapiens is 9.09%; in [6], 13.2%; in [7], 15.4%; in [8], -8.9%.

Take `Cc1ccc(NC(=O)C(C)N2CCCN(c3nccs3)CC2)c(C)c1` (stereo not given): the Percent Effect is -1.1% in [1]; 15.4% in [2]; -3.51% in [3]; -1.41% in the test on Trypanosoma cruzi; 4.51% in test [4]; 14.1% in test [5]. Further, the Percent Effect in the test filed under Homo sapiens is 8.08%; in test [6], 2.39%; in test [7], 6.02%; in test [8], -0.819%.

For `CCn1c(Cn2cncn2)nnc1C1CCN(Cc2ccc(C)o2)CC1`, the Percent Effect was -6.62% in [1]; 5.41% in test [2]; 5.22% in test [3]; 3.78% in the test on Trypanosoma cruzi; 2.45% in [4]; 9.07% in [5]. Besides, the Percent Effect in the test listed under Homo sapiens was 5.52%; in [6], 4.79%; in test [7] it was 14.6%; in test [8] it was -3.96%.

Turning to `COc1cccc(CNc2cnn(C)c(=O)c2Cl)c1`, the Percent Effect is -6.48% in [1]; 0% in [2]; 3.58% in test [3]; -1.21% in the test with Trypanosoma cruzi; 6.65% in [4]; 3.48% in test [5]. Besides, the Percent Effect in the test listed under Homo sapiens was 55.5%; in test [6], 2.63%; in [7], 5.13%; in test [8] it was -5.75%.

As for `OC(COCc1ccccc1F)CN1CCc2c(ncn2C2CC2)C1` (stereo not given), the Percent Effect in test [1] is -3.46%; in [2], -5.33%; in test [3] it was 7.5%; in the test on Trypanosoma cruzi, -4.02%; in [4], 2.66%; in test [5] it was 8.06%. Besides, the Percent Effect was 10.4% in the test filed under Homo sapiens, 2.63% in [6], 0% in test [7] and -6.26% in test [8].

On to `CN1CCCn2c(nc(CNC(=O)c3ccsc3)cc2=O)C1`, for which the Percent Effect is -0.659% in test [1]; 1.3% in test [2]; -2.49% in test [3]; -8.28% with Trypanosoma cruzi; 6.07% in test [4]; 5.56% in test [5]. The Percent Effect is -5.79% in the test listed under Homo sapiens, 1.58% in [6], 5.13% in test [7] and -0.931% in test [8].

In the case of `Cc1cccc(CN2C(=O)CCC23CCN(Cc2cccn2C)CC3)n1`, the Percent Effect in [1] was -2.82%; in test [2], 27.3%; in test [3] it was -0.409%; in the test with Trypanosoma cruzi it was -0.75%; in [4], 0.457%; in [5] it was 16.9%. The Percent Effect in the test filed under Homo sapiens is 23.5%; in test [6], 9.66%; in test [7], 22.5%; in test [8], -11.1%.

These data come from ChEMBL document CHEMBL3988442, “University of Dundee, Small-Polar-MMV Screening Library” (2021).
